AMA1 RON2 block = disrupts binding of P. falciparum AMA1 to RON2; AlphaScreen AMA1-biotinylated RON2 peptide binding; Potency, µM (top dose mostly 58.2 µM), for the others: at the top dose activity change, negative = inhibition, actives largely listed as inhibitors; 360,000 compounds, 0.2% hits; AID 720542;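 also: potency is read from the fitted curve at half-maximal effect; 0% = vehicle wells and -100% = peptide control; nearly all actives have a fitted effect of over 45% in size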
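AMA1 (3D7) with his tag at 25 nM final met compounds first, then biotinylated RON2 peptide at 25 nM; detection used donor plus acceptor beads, 10 µg/mL apiece, read by AlphaScreen after 30 min at room temperature.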
Pf growth 96h = P. falciparum growth inhibition at 96 hours; Potency, µM (doses to about 28.7 µM), without a hit: at the highest dose activity change, negative = inhibition, most hits filed as inhibitors; P. falciparum luciferase reporter growth, 96 h; 320,000 compounds, 6.9% hits; also: potency is read from the fitted curve at half-maximal effect; % is scaled to controls: 0 for no effect and ±100 for the full control effect
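96 h incubation, 37 C, 5% CO2, of luciferase-reporter P. falciparum-infected RBCs (2% hematocrit, 0.05% parasitemia final) with test compounds; endpoint luminescence.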
Shiga inhibitor = blocks Shiga toxin action in Vero cells; Vero cells, Shiga toxin protein synthesis inhibition reporter; inhibition, % at 38.7 µM; 290,000 compounds, 9.2% hits; AID 2315; in the data active = inhibition mostly above about 28%, no sharp cut-off; inactive = mostly below about 43%; also: 0% is about no effect
Pf growth 48h = inhibits P. falciparum growth in the first generation, 48 h; AID 504832; P. falciparum luciferase growth in erythrocytes, 48 h; Potency, µM (series often up to 28.7 µM), for inactives: top-dose activity change, negative = inhibition, usual class: inhibitors; 310,000 compounds, 5.9% hits; also: potency is read from the fitted curve at half-maximal effect; % is scaled to controls: 0 for no effect and ±100 for the full control effect
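Luminescence readout; reporter = integrated firefly luciferase in P. falciparum. RBC culture at 2% hematocrit, 0.1% parasitemia final, 37 C/5% CO2; decreased signal taken as growth inhibition.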
SARS PLpro yeast = blocks SARS-CoV papain-like protease in a yeast assay; S. cerevisiae expressing SARS-CoV PLpro, growth rescue; 330,000 compounds, 0.19% hits; AID 485353; Potency, µM (titrated, usually from 32.9 µM), inactives show top-dose activity, positive = growth rescue, hits mostly activators; calls by dose curve; also: potency is read from the fitted curve at half-maximal effect; 0% is about no effect; nearly all actives have a fitted effect of over 55% in size
CHX counter = counter-screen hit for Shiga toxin inhibitors, cycloheximide | cell reporter, cycloheximide protein synthesis inhibition counterscreen | max response, % | 300,000 compounds, 12% hits | AID 2314; in the data active = max response mostly above about 13%, no sharp cut-off; inactive = mostly below about 14%; also: read at 38.3 µM for the half of the compounds with a filed dose; 0% is about no effect
The depositor's hits bear a star; ? = inconclusive; nt = not tested or not shown; [ ] = remark or other dose. Most compounds without a hit are left out; they make up all but 19% or so of the library. Unless noted, calls follow the shape of the dose curve; as a rule, active = well fitted curve in the direction sought with a large enough effect; inconclusive = small, poorly fitted or top-dose-only effect, or another doubt; inactive = no such curve, though single readings can be large; an effect the other way counts as inactive or inconclusive.

SMILES	AMA1 RON2 block	Pf growth 96h	Shiga inhibitor	Pf growth 48h	SARS PLpro yeast	CHX counter
NC(=O)C1CCCN(Cc2ccc3ccccc3c2)C1 (stereo not given)	4%	2.6µM*	-16	?	4%	1
CCN(CC)S(=O)(=O)N1CCC(C(=O)NCc2ccc3c(c2)OCO3)CC1	-7%	2.6µM*	-7	-10%	25%	-5
Cc1nc(SCC(=O)N2CCOCC2)c2c3c(sc2n1)CCC3	-8%	nt	nt	nt	1%	nt
Cc1cnc(NC(=O)c2ccc3c(c2)OCCO3)s1	0%	78%	nt	11%	1%	nt
Cc1ccc(C(=O)CCNc2ccc(Br)cc2)o1	-10%	11%	62*	6%	nt	27*
CC(C)c1cc(C(=O)NCc2ccco2)no1	-2%	25%	66*	96%	-13%	42*
O=C1C2C(c3ccccc3)CC=CC2C(c2ccc(C(F)(F)F)cc2)N1Cc1ccccc1 (stereo not given)	nt	nt	-4	nt	nt	1
Cc1ccc(-c2csc(N3CCC(NS(=O)(=O)c4ccc5c(c4)OCCO5)CC3)n2)cc1	-25%	9.3µM*	-3	?	-5%	-1
Cc1cc(NC(=O)Cc2ccccc2[N+](=O)[O-])no1	-1%	?	-13	17%	6%	2
O=C(N/N=C/c1ccc2c(c1)OCO2)c1cccc(NC(=O)c2ccccc2Cl)c1	35%	42%	48*	2%	3%	12
COc1ccc(OC)c(NC2=C(Cl)C(=O)N(Cc3ccccc3)C2=O)c1	13µM*	-13%	17	-25%	-1%	7
Cn1cc([N+](=O)[O-])c(C(=O)Nc2ccc3nc(-c4ccccc4)[nH]c3c2)n1	-1%	29%	47*	?	-9%	42*
NNC(=O)c1ccc(O)cc1O	7%	-21%	76*	8%	-2%	30*
CCCCC1C2C(=O)N(c3ccc(C)cc3)C(=O)C2ON1c1ccccc1 (stereo not given)	7%	0%	104*	39%	-1%	35*
C=CCOc1nc(N(C)C)nc(N(C)C)n1	-8%	27%	-21	15%	2%	-4
CCN1C(=O)[C@@H]2[C@@H](c3ccc(-c4ccc(C(C)=O)cc4)cc3)N3CCC[C@@]3(C(=O)OC)[C@@H]2C1=O	-7%	?	nt	9.3µM*	0%	nt
Cc1cccc(N(C(=O)c2cnc3n(c2=O)CCS3)C2CCCCC2)c1	0%	164%	11	8%	10%	-2
CC(=O)Nc1ccc(NC(=O)CN(c2cccc(C(C)=O)c2)S(C)(=O)=O)cc1	-24%	16%	-10	24%	0%	-3
COc1cccc(C2(O)C(=O)Nc3ccccc32)c1 (stereo not given)	14%	26%	-2	-18%	-2%	18
Oc1ccc(N2CCN(C(c3ccccn3)c3nnnn3C3CCCC3)CC2)cc1 (stereo not given)	5%	8%	-3	10µM*	-6%	-2
CCn1c(=O)c2cc(C(=O)NCC(OC)OC)sc2c2ccccc21	13%	1.5µM*	2	10%[0.00184 µM]	-5%	-2
Cc1[nH]c2ccc(F)cc2c(=O)c1SC(F)(F)C(F)F	13%	-15%	1	13µM*	-1%	1
Cc1cccn2c(=O)c3cc(C(=O)NC4CCCC4)c(=N)n(C4CCCCC4)c3nc12	5%	?	-10	17%	1%	0
CC(C)CCN1CCN(Cc2nc(-c3ccc(F)cc3)cs2)CC1CCO (stereo not given)	-9%	12µM*	-8	?	0%	1
Cc1noc(C)c1COC(=O)c1ccc(S(=O)(=O)NCc2ccco2)cc1	-13%	?	56	-3%	-5%	16*
SMILES	AMA1 RON2 block	Pf growth 96h	Shiga inhibitor	Pf growth 48h	SARS PLpro yeast	CHX counter
O=C(CCNC(=O)c1ccccc1Cl)NCCCSc1ccccc1	-10%	-14%	nt	7%	14%	nt
CCCCCCCCCCOCC(O)CN (stereo not given)	nt	12µM*	nt	?	nt	nt
Cc1c(-c2nc(-c3ccc(C(C)(C)C)cc3)no2)n(C)oc1=O	0%	-71%	161*	-73%	0%	60*
O=C(NCCc1nnc2ccc(NCc3ccc(F)cc3)nn12)c1ccccc1	7%	?	10	?	3%	-2
C[C@H](NC(=O)c1ncn(Cc2ccccc2)c1C(=O)N[C@@H](C)c1ccccc1)c1ccccc1	-12%	8.3µM*	nt	?	-9%	nt
O=C(O)c1cn(-c2ccccc2)nc1-c1ccc(Cl)cc1	11%	nt	nt	nt	nt	nt
CNc1c2cccc(C)c2nc2c(C(=O)NCCN(C)C)cccc12	-20%	nt	nt	nt	nt	nt
CN(CC(=O)Nc1ccccc1C(F)(F)F)C(=O)c1ccccc1Sc1ccccc1C#N	52%	?	nt	?	-3%	nt
O=C(O)COc1ccccc1/C=N/NC(=O)C(O)c1ccccc1 (stereo not given)	-8%	-42%	-6	5%	0%	-2
Nc1c(C(=O)N/N=C/c2ccccc2)cnn1-c1ccccc1	-7%	218%	96*	151%	-3%	45*
O=C(NCc1ccccc1)C1CC2CCCC(C1)C2=O (stereo not given)	10%	3%	35	4%	4%	1
CCC[C@@H]1CC(C(=O)NC(C2O[C@H](SC)C(OP(=O)(O)O)[C@H](O)[C@H]2O)[C@H](C)Cl)N(C)C1 (stereo not given in full)	nt	nt	-9	nt	nt	-3
Cc1nc2c(-c3ccccc3)c(C)nn2c(SCC(N)=O)c1Cc1ccccc1	-1%	?	8	?	-1%	-2
Cc1ccc(C(=O)N=c2sccn2C)cc1C	5%	-8%	-16	10%	-2%	-2
CCOc1ccccc1N(CC(=O)Nc1cc(OC)ccc1OC)S(=O)(=O)c1ccccc1	-13%	48%	15	?	0%	1
O=C(NC(=S)N1CCN(c2ccccc2)CC1)c1ccco1	88%	nt	nt	nt	?	nt
COc1ccccc1NC(=O)/C=C\c1ccco1	-11%	9%	68*	nt	-1%	41*
COc1cccc(CN(C)C(=O)c2cccc(S(=O)(=O)N3CCN(c4ccc(F)cc4)CC3)c2)c1OC	-29%	?	nt	10µM*	4%	nt
